Sampled rows, rich in hits. Any-hit rate of the full collection: about 11%.
ALDH1A1 inh: blocks purified human ALDH1A1 activity; P00352; Purified ALDH1A1, NADH fluorescence, propionaldehyde substrate; Potency, µM (top dose mostly 75.3 µM), inactives show at the top dose activity, negative = inhibition, hits mostly inhibitors; 7.3% of 220,000 active; AID 1030; active = well fitted inhibition curve with a large enough effect, not every such curve was filed as active; inconclusive = small, poorly fitted or top-dose-only effect, or another doubt; inactive = no such curve, though single readings can be large or run the other way;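 also: potency is read from the fitted curve at half-maximal effect; plate controls were no enzyme wells and a reference inhibitor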
HTT cytoprotect: cytoprotection in Huntington HTT-Q103 PC12 cell model; PC12 HTT-Q103 induced, cytoprotection, ATP luminescence, 40 h; Potency, µM (doses to about 56.4 µM), without a hit: cytoprotection (ATP increase), hits mostly activators; 0.14% of 230,000 active; AID 1471; also: potency is read from the fitted curve at half-maximal effect; % of control where 0% means no effect; nearly all actives have a fitted effect of over 45% in size
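Huntington model: PC12 line, ecdysone-inducible HTTQ103 exon1–GFP, tebufenozide 100 nM. Test articles in a dose series. Endpoint luminescence from cellular ATP.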
HPGD block: blocks human HPGD enzyme activity; purified HPGD, NADH fluorescence kinetic, PGE2 substrate; 4.3% of 150,000 active; Potency, µM, without a hit: at the highest dose activity change, negative = inhibition, most hits filed as inhibitors; P15428; AID 894; active = well fitted inhibition curve with a large enough effect, not every such curve was filed as active; inconclusive = small, poorly fitted or top-dose-only effect, or another doubt; inactive = no such curve, though single readings can be large or run the other way; also: potency is read from the fitted curve at half-maximal effect; % is scaled to controls: 0 for no effect and ±100 for the full control effect
Target sequence (P15428 whole entry, looked up): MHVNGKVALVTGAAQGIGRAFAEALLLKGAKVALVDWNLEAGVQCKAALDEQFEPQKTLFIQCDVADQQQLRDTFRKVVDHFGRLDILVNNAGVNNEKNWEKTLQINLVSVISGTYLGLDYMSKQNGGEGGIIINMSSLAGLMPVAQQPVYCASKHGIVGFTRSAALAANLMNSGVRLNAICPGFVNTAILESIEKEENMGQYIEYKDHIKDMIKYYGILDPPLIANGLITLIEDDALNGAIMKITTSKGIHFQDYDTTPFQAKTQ
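NADH formation kinetics: reaction with 30 uM PGE2 and 1 mM NAD+ (final), 20 nM enzyme, Tris-HCl pH 8 with Tween 20, after 15 min compound preincubation at room temperature. Fluorescence change, last versus first of five reads.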
CBFb RUNX1 block: inhibitors of human CBF-beta and RUNX1 interaction; Q01196+Q13951; 230,000 tested, under 10 active; Potency, µM (series often up to 59.8 µM), without a hit: at the highest dose activity, negative = inhibition, most hits filed as inhibitors; AlphaScreen CBFb-His/RUNX1-biotin binding, biochemical; also: % of control where 0% means no effect
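Room-temperature protein-protein interaction test with 30 nM each of His-tagged CBF-beta and biotinylated RUNX1, 15 min with compound, then 90 min with nickel plus streptavidin beads. Signal read in AlphaScreen mode.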
PNC inhibitor: inhibitors of perinucleolar compartment assembly. PC3M PTB-GFP, PNC prevalence imaging, 16 h; stronger effect = lower value. activity change (PNC), negative = inhibition, % at 10 µM. 3.1% of 140,000 active;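 active = readout at or below -70, meaning at least 70% loss of cells showing the perinucleolar compartment, a nuclear body marking cancer cells; inconclusive = readout between -30 and a set limit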;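 also: plate controls were DMSO wells for no effect and camptothecin positive control wells for full effect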
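Compounds are pinned in duplicate onto adhered PC3M cells stably expressing GFP-tagged PTB and incubated 16 h at 37 C. Cells are then fixed, nuclei stained with Hoechst, and PNC-positive cells counted.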
HTT aggregate: inhibitors of mutant huntingtin aggregate formation in PC12 cells. PC12 HttQ103-GFP aggregates, Acumen cytometry, 40 h. Potency, µM (highest dose often 46.1 µM), without a hit: at the highest dose activity change, negative = inhibition, usual class: inhibitors. 1.1% of 220,000 active. AID 1688; also: potency is read from the fitted curve at half-maximal effect; % is scaled to controls: 0 for no effect and ±100 for the full control effect; nearly all actives have a fitted effect of over 60% in size
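Using laser scanning cytometry, GFP-positive aggregates were counted after lysis of PC12 cells induced with 100 nM tebufenozide to express HTT exon 1 Q103–GFP. Compounds were tested in titration.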
Active calls of the source: *; [ ] = another dose, or the depositor's remark. Unless noted, calls follow the shape of the dose curve; as a rule, active = well fitted curve in the direction sought with a large enough effect; inconclusive = small, poorly fitted or top-dose-only effect, or another doubt; inactive = no such curve, though single readings can be large; an effect the other way counts as inactive or inconclusive.

For CN(C)S(=O)(=O)c1ccc(Cl)c(NC(=O)COC(=O)c2ccc3c(c2)NC(=O)CS3)c1 the results were ALDH1A1 inh 3.5µM*, HTT cytoprotect -12%[10 µM], CBFb RUNX1 block 4% and HTT aggregate 8%[9.22 µM].
`CCOC(=O)c1c2c(c(=S)n(-c3ccccc3)c1N)CCC2` gave ALDH1A1 inh 14µM*, HTT cytoprotect -39%, CBFb RUNX1 block -9%, PNC inhibitor -23 and HTT aggregate -2%.
For COc1ccc(-c2nnc(SCc3nnc(-c4ccccc4)o3)n2-c2ccccc2)cc1 the results were ALDH1A1 inh -2%, HTT cytoprotect -2%[10 µM], HPGD block 7.9µM*, CBFb RUNX1 block 0%, PNC inhibitor inconclusive and HTT aggregate -9%.
Cc1cc(=O)oc(C)c1C(=O)Nc1c(C)n(C)n(-c2ccccc2)c1=O was read as ALDH1A1 inh 3%, HTT cytoprotect 6%, HPGD block 4%, CBFb RUNX1 block -5%, PNC inhibitor 47 and HTT aggregate -6%.
CCCC(=O)NC(=S)NNC(=O)c1ccc([N+](=O)[O-])cc1 was read as ALDH1A1 inh 18µM*, HTT cytoprotect 37%[10 µM], HPGD block -10%, CBFb RUNX1 block 0%, PNC inhibitor inconclusive and HTT aggregate -4%.
CCOC(=O)CCNCC1COc2ccccc2O1 (configuration not stated) was read as ALDH1A1 inh 7%, HTT cytoprotect 1%[10 µM], HPGD block -4%, CBFb RUNX1 block 10%, PNC inhibitor -92* and HTT aggregate 7%.
O=C(c1ccco1)N1CCN(C(=O)C(Cc2ccccc2)NS(=O)(=O)c2cccs2)CC1 (configuration not stated) was read as ALDH1A1 inh 14µM*, HTT cytoprotect -30%, HPGD block -8%, CBFb RUNX1 block 2%, PNC inhibitor 33 and HTT aggregate 25%.
For O=C(NCCc1ccccc1)c1c(F)cccc1F the results were ALDH1A1 inh 2%, HTT cytoprotect -11%[10 µM], CBFb RUNX1 block -2% and HTT aggregate -12%[9.22 µM].
`Cc1nnc(N/N=C/c2ccc([N+](=O)[O-])cc2)n1N` gave ALDH1A1 inh inconclusive, HTT cytoprotect -131%, CBFb RUNX1 block 10% and HTT aggregate inconclusive.
`CSc1nc2nc3c(cn2n1)C(=O)CC(c1ccccc1)C3` (configuration not stated) gave ALDH1A1 inh inconclusive, HTT cytoprotect 2%, HPGD block -21%, CBFb RUNX1 block 8%, PNC inhibitor 24 and HTT aggregate 8%.
COCCn1c(=O)cnc2cnc(N3CCN(C)CC3)nc21 was read as ALDH1A1 inh inconclusive and HTT cytoprotect -24%.
Screening CCCCCCCCCC[Si](C)(C)CCC(=O)NC(Cc1ccc(C)cc1)c1ccccc1 (configuration not stated) returned ALDH1A1 inh 5%, HPGD block -7% and CBFb RUNX1 block 7%.
Screening CC(C)C1CC(=O)NC(SCC(=O)Nc2ccc(Br)cc2)=C1C#N (configuration not stated) returned ALDH1A1 inh 8.9µM*, HTT cytoprotect -13%[0.074 µM], HPGD block -2%, CBFb RUNX1 block -9%, PNC inhibitor inconclusive and HTT aggregate inconclusive.
`COCCNC(=O)CSc1nc2cc3c(cc2c(=O)n1Cc1ccco1)OCO3` gave ALDH1A1 inh 13µM*, HTT cytoprotect 3%, HPGD block -6%, CBFb RUNX1 block 4%, PNC inhibitor -23 and HTT aggregate 22%.
For OC[C@H]1NC[C@H](O)[C@@H](O)[C@@H]1O the results were CBFb RUNX1 block 27%.
For COCCN1C(=O)C(O)=C(C(C)=O)C1c1ccc(F)cc1 (configuration not stated) the results were ALDH1A1 inh 14µM*, HTT cytoprotect -3%, HPGD block inconclusive, CBFb RUNX1 block 4%, PNC inhibitor -17 and HTT aggregate -6%.
For COc1ccc(O[C@H]2C=C[C@@H](c3ccccc3)O[C@@H]2CO/N=C(\C)CCN2CCCc3nc(C)c(C)cc32)cc1 the results were ALDH1A1 inh 6%[13.5 µM], HTT cytoprotect -67%[10 µM] and CBFb RUNX1 block -12%[13.1 µM].
CC1(C)Cc2c(C#N)c(N)sc(=S)c2CS1 was read as ALDH1A1 inh 7.1µM*, HTT cytoprotect 25%[10 µM], HPGD block -12%, CBFb RUNX1 block -1%, PNC inhibitor 11 and HTT aggregate 5%.
For Cc1c(C)[n+](=O)c(-c2ccco2)c(C)n1[O-] the results were ALDH1A1 inh 25µM*, HTT cytoprotect 3%[10 µM], HPGD block -15%, CBFb RUNX1 block -4%, PNC inhibitor 34 and HTT aggregate 18%.
Nc1nc(SCC(=O)Nc2cc(S(=O)(=O)N3CCOCC3)ccc2Cl)n[nH]1 was read as ALDH1A1 inh -6%, HTT cytoprotect -35%, CBFb RUNX1 block 7% and HTT aggregate 6%.
For O=C(CCSc1ccccc1)Nc1ncccn1 the results were ALDH1A1 inh 1%, HTT cytoprotect 20%[10 µM], HPGD block -12%, CBFb RUNX1 block 4%, PNC inhibitor -14 and HTT aggregate 3%.
CC(C)(C)N(NC(=O)c1ccccc1)C(=O)c1ccc(C(=O)N(NC(=O)c2ccccc2)C(C)(C)C)cc1 was read as ALDH1A1 inh 3%, HPGD block 0%, CBFb RUNX1 block -2%, PNC inhibitor inconclusive and HTT aggregate -10%.
For O=c1c(-c2ccccc2)nc2cnc(Oc3ccccc3)nc2n1Cc1cccs1 the results were ALDH1A1 inh inconclusive, HTT cytoprotect -39% and HPGD block -23%.
CCc1ccccc1NC1Nc2cc(C)nn2S1 (configuration not stated) was read as ALDH1A1 inh inconclusive, HTT cytoprotect -15%, CBFb RUNX1 block 0% and HTT aggregate -4%.
`N#CC1=C(N)NC(SCc2ccccc2)=C(C#N)C12CCCC2` gave ALDH1A1 inh 25µM*, HPGD block inconclusive, CBFb RUNX1 block -11%, PNC inhibitor -113* and HTT aggregate -13%.
`CCn1c(=O)cc(SCC(=O)N2CCN(c3ccccc3F)CC2)c2ccccc21` gave ALDH1A1 inh inconclusive, HTT cytoprotect -58%, HPGD block -17%, CBFb RUNX1 block 2%, PNC inhibitor -3 and HTT aggregate inconclusive.
Screening COc1cccc(C2=NO[C@@H]3C(=O)N(Cc4ccccc4)C(=O)[C@H]23)c1OC returned ALDH1A1 inh inconclusive, HTT cytoprotect 0%, HPGD block inconclusive, CBFb RUNX1 block -19%, PNC inhibitor -107* and HTT aggregate -11%.
COc1ccccc1CN1CCCC2(CCN(S(C)(=O)=O)CC2)C1 was read as ALDH1A1 inh 11%, HTT cytoprotect 27% and HPGD block 0%.
